Screening results from PubChem BioAssay.
Sampled rows, rich in hits. Any-hit rate of the full collection: about 2.3%.
A549 tox: counter-screen for Nrf2 inhibitors: cytotoxicity in A549 cells | A549 ARE-Fluc cells, CellTiter-Fluor viability, 18-24 h | Potency, µM (titrated, usually from 46 µM), for inactives: top-dose activity change, negative = cytotoxicity, hits mostly inhibitors | actives 0.16% (n = 390,000) | AID 504648; note: potency is the fitted concentration of half-maximal effect; % is set by controls: 0 for no effect and ±100 for the full control effect
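Cytotoxicity counterscreen: CellTiter-Fluor fluorescence was measured in A549 ARE_Fluc cells after 18-24 h of compound exposure in a concentration series. The subsequent BugLite luminescent read reports ARE-luciferase activity.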
Nrf2 inh: blocks Nrf2 signaling. AID 504444. A549 ARE-Fluc reporter, luciferase luminescence, 18-24 h. actives 2.1% (n = 360,000). Potency, µM (top dose mostly 46 µM), without a hit: at the top dose activity change, negative = inhibition, hits mostly inhibitors; note: potency is the fitted concentration of half-maximal effect; % is set by controls: 0 for no effect and ±100 for the full control effect; nearly all actives have a fitted effect of over 60% in size
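Cells were seeded and rested 2 h, then exposed to compounds for 18-24 h. CellTiter-Fluor was read first as a viability measure. BugLite was added 15 min before the final luminescent read of ARE-luciferase activity in A549 cells.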
Anesthetic bind: binds horse apoferritin like a general anesthetic; actives 0.074% (n = 350,000); apoferritin/1-aminoanthracene competitive binding, fluorescence; P02791; AID 485281; Potency, µM (top dose mostly 77.5 µM), without a hit: at the top dose activity change, negative = displacement, hits mostly inhibitors; note: potency is the fitted concentration of half-maximal effect; % is set by controls: 0 for no effect and ±100 for the full control effect; nearly all actives have a fitted effect of over 20% in size
Target sequence (P02791 2-175 limits assumed): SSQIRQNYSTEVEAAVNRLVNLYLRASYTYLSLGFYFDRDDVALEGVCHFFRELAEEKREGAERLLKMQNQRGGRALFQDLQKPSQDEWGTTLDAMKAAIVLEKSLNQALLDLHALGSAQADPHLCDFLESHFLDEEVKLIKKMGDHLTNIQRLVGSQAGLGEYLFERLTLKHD
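Steps: apoferritin (10 uM) was premixed with half-saturated 1-AMA in PBS, compounds were pin-transferred, plates stood 10 min at room temperature, fluorescence was read at 380/535 nm, and curves were fitted with a Hill equation.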
mIDH1 inhibitor: inhibitors of human mutant IDH1 R132H | IDH1-R132H enzyme, NADPH consumption, diaphorase/resazurin fluorescence | Potency, µM (doses to about 76.6 µM), for inactives: top-dose activity change, negative = inhibition, usual class: inhibitors | actives 0.093% (n = 390,000) | AID 602179; note: potency is the fitted concentration of half-maximal effect; % is set by controls: 0 for no effect and ±100 for the full control effect; nearly all actives have a fitted effect of over 65% in size
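IDH1-R132H (0.5 ug/mL dispensed) in pH 7.5 Tris buffer was preincubated 30 min with compound, then given a substrate mix of 0.016 mM NADPH and 2 mM alpha-KG for 80 min at room temperature; remaining NADPH was read by diaphorase/resazurin fluorescence.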
Nrf2 ARE act: activates Nrf2 signaling; AREc32 ARE-luciferase reporter (MCF7-derived line), luminescence, 24 h; Potency, µM (highest dose often 46.1 µM), without a hit: at the highest dose activation, hits mostly activators; actives 0.31% (n = 410,000); note: potency is the fitted concentration of half-maximal effect; % of control where 0% means no effect; nearly all actives have a fitted effect of over 65% in size
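AREc32 cells carrying an ARE-driven firefly luciferase, 1000 cells/well in OPTI-MEM with 5% FBS, dosed after overnight attachment and incubated 24 hr at 37 deg C. Steady-Glo luminescence read after 30 min at RT.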
Giardia killer: kills Giardia lamblia | Giardia lamblia trophozoite viability | activity change, % at 7.66 µM, hits read low | actives 0.15% (n = 340,000); in the data active = activity change below about -80%; inconclusive = between about -30% and that limit;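 note: parasites exposed to compound for two days anaerobically before the ATP read; % is set by controls: 0 for no effect and ±100 for the full control effect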
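Luminescent ATP signal served as the viability read-out, measured 15-30 min after adding ATP detection reagent to trophozoites that had been incubated with compounds for 48 hrs at 37 deg C anaerobically at 100 cells/well.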
An asterisk follows results filed as active; ? = inconclusive; · = not tested or not shown. Unless noted, calls come from the whole dose curve; as a rule, active = well fitted curve in the direction sought with a large enough effect; inconclusive = small, poorly fitted or top-dose-only effect, or another doubt; inactive = no such curve, though single readings can be large; an effect the other way counts as inactive or inconclusive.

SMILES | A549 tox | Nrf2 inh | Anesthetic bind | mIDH1 inhibitor | Nrf2 ARE act | Giardia killer
COc1ccc(CCC(=O)Nc2ccc(OC)c(S(=O)(=O)N3CCCCC3)c2)cc1OC | -14.2% | ? | · | -1.7% | 0.1% | 7.9
CCC(=O)Nc1cc(-c2cn3cccnc3n2)ccc1OC | 2.0% | · | 93.3% | -15.5% | -0.6% | ·
CCCC(O)c1nc2ccccc2n1Cc1ccccc1OC (configuration not stated) | 18.9% | 16.9% | -6.2% | -1.3% | 4.9% | ·
CCOc1ccc(N(C)S(=O)(=O)c2cc(-c3cc(C)no3)ccc2C)cc1 | -11.9% | 18.4µM* | 55.0% | -8.1% | 0.4% | 25.7
Cc1[nH]n(-c2ccc(Cl)cc2)c(=O)c1C(=O)c1ccccc1 | ? | 20.6µM* | -5.9% | 1.6% | 3.1% | 1.3
Fc1cccc(Cl)c1Cc1noc(/C=C/c2ccccc2)n1 | -0.4% | ? | -22.4% | 4.2% | 15.8µM* | -9.1
CCN(CC)S(=O)(=O)c1ccc2c(c1)nc(CN(C)C(=O)Nc1ccc(C)c(Cl)c1)n2C | -0.2% | · | 51.3% | 7.3% | 0.4% | ·
Cc1ccc(-c2nn3c(-c4ccccc4)nnc3c3ccccc23)cc1 | -0.1% | 7.6% | -8.3% | -8.8% | 4.1% | ·
O=C(Nc1nc(-c2ccc(S(=O)(=O)N3CCCCCC3)cc2)cs1)c1cccs1 | -11.2% | 6.51µM* | -5.8% | -4.8% | 3.1% | 22.0
COc1ccc(Cn2c(SCc3ccc(C(=O)NC4CCCC4)cc3)nc3ccncc32)cc1 | -14.4% | 16.4µM* | 2.7% | -10.8% | 0.2% | ·
O=C(COc1ccc(Cl)cc1)Nc1ccc(N2CCN(C(=O)c3ccco3)CC2)cc1 | -1.4% | 23.1µM* | 4.1% | -1.7% | -0.2% | -1.5
Cc1cc2c(s1)c1cnn(Cc3cccc(C(F)(F)F)c3F)c(=O)c1n2C | 0.0% | -7.4% | · | · | · | ·
Cc1nc2oc3ccccc3c(=O)c2cc1C(=O)O | -3.8% | 9.0% | 2.9% | -4.2% | -0.2% | -8.8
O=C(N/N=C/c1ccccn1)c1ccc(Cl)cc1 | ? | ? | -6.7% | -3.7% | 7.6% | -2.5
Cc1ccc(S(=O)(=O)N2CCN(C(=O)c3cc(S(=O)(=O)N4CCOCC4)ccc3Cl)CC2)c(C)c1 | -4.2% | 20.6µM* | · | -4.4% | 0.4% | 7.0
CC(C)CCNC(=O)c1cc2cc(S(=O)(=O)N3CCCCC3)ccc2n1C | -4.9% | · | 0.5% | -2.1% | -0.5% | ·
S=C(NCC1CCCO1)N1CCN(c2nc(-c3ccccc3)cs2)CC1 (configuration not stated) | -11.4% | 13µM* | 1.0% | 16.5% | 0.1% | -23.2
CCN(CC)C(=O)c1sc(NC(=O)c2nc3ncccn3n2)c(C(=O)OC)c1C | 1.4% | -15.5% | 4.7% | -5.5% | 0.1% | ·
Cc1cc(C)cc(NC(=O)c2ccc(CN3CCc4ccccc4C3)cc2)c1 | -29.0% | 14.6µM* | 2.7% | -2.4% | 4.1% | -6.9
C=CC[n+]1c(-c2ccc(Cl)cc2Cl)csc1Nc1ccc(NC(C)=O)cc1 | -14.5% | 11.6µM* | 6.6% | -3.7% | -1.6% | -13.8
CCn1cc(C(=O)N2CCCC2)c(=O)c2cc(S(=O)(=O)N3CCC(C)CC3)ccc21 | -2.9% | -6.4% | -11.5% | -11.0% | 0.2% | -0.8
Cc1ccccc1-c1nc2c(=O)n(C)c(=O)nc-2n(C)n1 | 4.11µM* | 2.31µM* | · | · | · | -86.5*
COc1ccccc1CCNc1ncnc2nc[nH]c12 | 3.8% | ? | · | · | · | 7.1
CCc1cccc(C)c1NS(=O)(=O)c1c(C(=O)N2CCC(C)CC2)c(C)n(C)c1C | -5.3% | · | -2.2% | -21.2% | 0.8% | ·
COc1ccc2oc3cc(C)[n+]([O-])c(-c4ccc(Br)cc4)c3c2c1 | ? | 23.1µM* | -6.3% | -3.8% | 0.2% | 2.4
